Results filed as inconclusive are left out. The source made the active and inactive calls. Calls follow the shape of the dose curve; as a rule, active = well fitted inhibition curve with a large enough effect; inconclusive = small, poorly fitted or top-dose-only effect; inactive = flat fitted curve, though single readings scatter.
Legend:
Assay in all cases: qHTS profiling for inhibitors of Plasmodium falciparum proliferation (AID 504749); also: nearly all actives have a fitted effect of over 60% in size
Details in all cases: P. falciparum in erythrocytes, SYBR Green DNA, 72 h; series mostly up to 28.7 µM
CP286 = test system: CP286
Procedure, shortened: (§1)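 P. falciparum-infected erythrocytes (0.3% parasitemia, 2.5% hematocrit final) were exposed to compounds for 72 h at 37 C in 5% CO2, then lysed with SYBR Green buffer overnight at room temperature; parasite DNA fluorescence was normalized to artemisinin and DMSO controls.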

CP291 = test system: CP291
Procedure, shortened: as §1

CP297 = test system: CP297
Procedure, shortened: as §1

CP305 = test system: CP305
Procedure, shortened: as §1

CP315 = test system: CP315
Procedure, shortened: as §1

CP325 = test system: CP325
Procedure, shortened: as §1

CP329 = test system: CP329
Procedure, shortened: as §1

CP335 = test system: CP335
Procedure, shortened: as §1

DFO2036 = test system: DFO2036
Procedure, shortened: as §1

DIV14 = test system: DIV14
Procedure, shortened: as §1

DIV17 = test system: DIV17
Procedure, shortened: as §1

DIV30 = test system: DIV30
Procedure, shortened: as §1

Dd2 = test system: Dd2
Procedure, shortened: as §1

ECU = test system: ECU
Procedure, shortened: as §1

FAB9 = test system: FAB9
Procedure, shortened: as §1

GB4 = test system: GB4
Procedure, shortened: as §1

HB3 = test system: HB3
Procedure, shortened: as §1

ICS = test system: ICS
Procedure, shortened: as §1

JCK = test system: JCK
Procedure, shortened: as §1

N140 = test system: N140
Procedure, shortened: as §1

Measured: Potency
Potency is read from the fitted curve at half-maximal effect.

Cc1cccc(Nc2ccncc2S(=O)(=O)NC(=O)NC(C)C)c1
inactive: all assays above

COc1cc(NS(=O)(=O)c2ccc(N)cc2)nc(OC)n1
not listed: ICS
inactive: all other assays above

C[C@@H](NCCCc1cccc(C(F)(F)F)c1)c1cccc2ccccc12
active: CP286 11.2 µM | CP291 10.7 µM | CP297 13.5 µM | CP305 13.5 µM | CP325 15.1 µM | DFO2036 11.2 µM | DIV14 6.01 µM | DIV17 5.36 µM | DIV30 7.57 µM | Dd2 5.01 µM | ECU 3.16 µM | GB4 12 µM | HB3 12.6 µM | ICS 1.78 µM | N140 2.82 µM
inactive: FAB9

CN1CCN(c2c(F)cc3c(=O)c(C(=O)O)cn(CCF)c3c2F)CC1
not listed: DIV14
inactive: all other assays above

CCOC(=O)c1ccc(OC(=O)CCCCCN=C(N)N)cc1
active: DIV17 4.55 µM | HB3 4.47 µM | ICS 2 µM
not listed: CP335 | DIV14 | ECU | GB4 | N140
inactive: all other assays above

NC(=O)c1cccnc1
not listed: DIV14
inactive: all other assays above

CNS(=O)(=O)Cc1ccc2[nH]cc(CCN(C)C)c2c1
not listed: CP335
inactive: all other assays above

CC(C)OC(=O)C(C(=O)OC(C)C)=C1SC=CS1
not listed: CP335 | DIV14 | DIV30
inactive: all other assays above

CC(C)Cn1cnc2c(N)nc3ccccc3c21
not listed: HB3
inactive: all other assays above

CN1CCCC(n2nc(Cc3ccc(Cl)cc3)c3ccccc3c2=O)CC1 (stereo not given)
inactive: CP305 | CP315 | CP325 | CP329 | DFO2036 | DIV30 | FAB9 | HB3
active: DIV14 7.57 µM | DIV17 7.57 µM | Dd2 11.2 µM | ICS 8.91 µM

CNC(=O)c1cc(Oc2ccc(NC(=O)Nc3ccc(Cl)c(C(F)(F)F)c3)cc2)ccn1
active: CP297 9.53 µM | DIV14 2.69 µM | DIV17 3.01 µM | DIV30 1.07 µM | ECU 8.91 µM | GB4 13.5 µM | HB3 11.2 µM | ICS 1.12 µM | N140 5.01 µM
inactive: FAB9

CCCc1cc(C(N)=S)ccn1
not listed: CP297
inactive: all other assays above

COc1ccc(C(=O)CC(=O)c2ccc(C(C)(C)C)cc2)cc1
not listed: CP286 | Dd2 | HB3 | ICS
inactive: all other assays above

N[C@@H](Cc1ccc(O)c(O)c1)C(=O)O
inactive: CP291 | CP297 | CP305 | CP315 | CP325 | CP329 | DIV14 | DIV17 | DIV30 | GB4

CC(C)(C)C(=O)OCOP(=O)(COCCn1cnc2c(N)ncnc21)OCOC(=O)C(C)(C)C
inactive: CP291 | CP305 | CP315 | CP325 | CP329 | DIV30 | ECU | FAB9 | JCK

COc1c(N2CCNC(C)C2)c(F)cc2c(=O)c(C(=O)O)cn(C3CC3)c12 (stereo not given)
not listed: CP286 | CP291 | CP297 | Dd2
inactive: all other assays above

NC(=O)N1c2ccccc2CC(=O)c2ccccc21
not listed: CP291 | CP329
inactive: all other assays above

O=c1oc2c(O)c(O)cc3c(=O)oc4c(O)c(O)cc1c4c23
active: CP286 1 µM | CP297 1.51 µM | CP335 0.849 µM | Dd2 2 µM | GB4 0.849 µM | HB3 2 µM | ICS 0.891 µM
inactive: CP325 | CP329 | JCK

COC(=O)Nc1nc2ccc(C(=O)c3ccccc3)cc2[nH]1
not listed: CP291 | CP305 | CP325 | DIV14 | DIV17 | GB4
inactive: all other assays above

COc1cc([C@@H]2c3cc4c(cc3[C@H](O)[C@H]3COC(=O)[C@H]23)OCO4)cc(OC)c1OC
active: CP286 4.47 µM | CP297 15.1 µM | CP305 6.75 µM | CP325 13.5 µM | CP335 3.38 µM | DFO2036 2.82 µM | DIV14 2.13 µM | DIV17 1.69 µM | DIV30 6.75 µM | Dd2 2.24 µM | ECU 3.55 µM | FAB9 6.31 µM | GB4 3.38 µM | HB3 1.78 µM | ICS 0.891 µM | N140 2.82 µM

CCn1cc(C(=O)O)c(=O)c2cc(F)c(N3CCNCC3)nc21
not listed: CP291 | DFO2036 | Dd2 | ICS
inactive: all other assays above

CCn1cc(C(=O)O)c(=O)c2cc(F)c(N3CCNCC3)cc21
inactive: CP315 | CP329 | DIV14 | DIV17 | DIV30 | ECU | FAB9 | HB3 | JCK

CCOC(=O)c1ccc(C#Cc2ccc3c(c2)C(C)(C)CCS3)nc1
not listed: CP286 | CP291 | CP305 | CP335 | DIV14 | ICS
inactive: all other assays above

CNCC[C@H](Oc1cccc2ccccc12)c1cccs1
inactive: CP291 | CP305 | CP315 | CP325 | CP329 | FAB9
active: CP286 12.6 µM | DIV17 3.01 µM | DIV30 10.7 µM | Dd2 6.31 µM | ECU 11.2 µM | GB4 12 µM | ICS 3.16 µM | N140 8.91 µM

CN(Cc1cc(Br)cc(Br)c1N)C1CCCCC1
not listed: CP286 | CP335 | DIV14 | Dd2 | GB4 | HB3 | ICS
inactive: all other assays above

CCOc1cc(N)c(Cl)cc1C(=O)NCC1CN(Cc2ccc(F)cc2)CCO1 (stereo not given)
active: CP286 3.98 µM | CP291 12 µM | CP305 10.7 µM | CP329 13.5 µM | CP335 6.75 µM | ECU 10 µM | GB4 12 µM | HB3 8.91 µM | ICS 3.98 µM

Oc1c(Cl)cc(Cl)c2cccnc12
inactive: CP315 | Dd2 | FAB9 | HB3 | JCK
active: CP329 10.7 µM | DFO2036 10 µM | GB4 12 µM | ICS 7.94 µM | N140 12.6 µM

CCn1cc(C(=O)O)c(=O)c2cc(F)c(N3CCN(C)CC3)cc21
active: CP286 7.08 µM | Dd2 12.6 µM
not listed: CP291 | CP305 | CP335 | DFO2036 | ECU | ICS
inactive: all other assays above

CC(N)C12CC3CC(CC(C3)C1)C2 (stereo not given)
inactive: CP315 | DFO2036 | Dd2 | ECU | FAB9 | HB3 | ICS
active: CP297 7.57 µM | GB4 6.75 µM

CCCCOc1ccc(CC(=O)NO)cc1
active: CP286 3.98 µM | CP291 3.22 µM | CP305 4.55 µM | CP329 3.22 µM | CP335 1.61 µM | DFO2036 2.82 µM | DIV14 1.44 µM | DIV17 2.87 µM | DIV30 2.56 µM | Dd2 3.55 µM | GB4 3.22 µM | HB3 3.98 µM | ICS 3.16 µM | N140 3.98 µM

COc1cc2c(Nc3ccc(Br)cc3F)ncnc2cc1OCC1CCN(C)CC1
active: CP286 3.98 µM | CP291 3.79 µM | CP305 2.39 µM | CP325 10.7 µM | CP335 4.26 µM | DFO2036 0.794 µM | DIV14 1.51 µM | DIV17 2.39 µM | Dd2 8.91 µM | ECU 3.16 µM | FAB9 10 µM | GB4 1.51 µM | HB3 5.01 µM | ICS 3.98 µM | N140 2.51 µM
inactive: CP315

CC1=CC(=O)c2ccccc2C1=O
not listed: CP286 | DIV14 | DIV17 | GB4 | ICS
inactive: all other assays above

CCCCCCNC(=O)n1cc(F)c(=O)[nH]c1=O
active: CP286 7.08 µM | CP291 12 µM | CP335 5.36 µM | DIV14 5.36 µM | DIV17 8.49 µM | DIV30 13.5 µM | GB4 8.49 µM | HB3 8.91 µM | ICS 4.47 µM
